We go through 40 compounds from PubChem BioAssay (NCI).

The panel holds about 83,000 compounds, 20% with a hit somewhere; the sample as a whole holds those more often.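 48-hour exposure, single concentration, 96-well plates; percent growth endpoint where 0 means no net growth. Active: below 10.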 Calls of active or inactive are those of the source.

For the test, the system named is MDA-MB-468 breast. The experiment in a line: NCI-60 one-dose screen, 48 h (100 = growth as untreated, 0 = no growth, -100 = all killed). The following applies: 10 µM unless noted.
On to `Cc1cc(-c2cc(C)c(O)c(C)c2)cc(C)c1O`, for which the growth was 26.1% (inactive).
As to `CCOC(=O)c1cc(C(=O)c2ccc(OC)c(OC)c2)n2ccc(-c3ccccn3)cc12`, the growth is 74.9% (inactive).
With `Cc1cc(Cl)nc(N(CCNc2ccnc3cc(Cl)ccc23)Cc2ccccn2)n1` the figure was 3.86% (active); with `C#CCNC(=O)[C@]1(C)CCC[C@@]2(C)[C@H]1CC=C1C=C(C(C)C)CC[C@@H]12`, 101% (inactive).
Turning to `O=C(Nc1cccc(-c2nc(-c3ccc(NC(=O)c4cccnc4)cc3Cl)no2)c1)Nc1ccc(NC(=O)C2CC2)c(C(F)(F)F)c1`, the growth is -72.6% (active).
Consider `O=C1Nc2c(c(=O)n(-c3ccccc3)c3ccccc23)C(c2ccc(Cl)cc2)N1` (stereo not given), for which the growth was 119% (inactive).
For the compound `CCN(CC)c1ccc2c(c1)Oc1nc(N)c(C#N)c(N)c1C2Sc1ccc(F)cc1` (stereo not given), the growth was -70.1% (active).
Take `CN1CCN(c2nc(-c3cccnc3)nc3sc4c(c23)CCCCCC4)CC1`: the growth was 94.2% (inactive).
Turning to `CCOc1ccc(-n2cc(-c3ccc(N(C)C)cc3)[n+]3c2CCCCC3)cc1`, the growth was -17.4% (active).
In the case of `COc1cc2ncnc(Nc3ccc(O)cc3)c2cc1OC`, the growth was 17.6% (inactive).
Turning to `CC(=O)Oc1cc(C)c(OC(C)=O)c(C)c1C`, the growth is 47.1% (inactive).
In the case of `CC(C)=CCC[C@](C)(O)[C@H]1CC[C@]2(C)[C@@H]1CC[C@@H]1[C@@]3(C)C/C(=C/c4cccc([N+](=O)[O-])c4)C(=O)C(C)(C)[C@@H]3CC[C@]12C`, the growth is 84.3% (inactive).
Take `Cn1cc(C=O)c2ccccc21`: the growth is 100% (inactive).
For `COc1ccc(CCl)c(C)c1OC`, the growth was 109% (inactive).
For `CCC(c1cccc(Br)c1)C(C(=O)O)c1ccc(OC)cc1` (stereo not given), the growth was 102% (inactive).
With `CC1CC2Oc3ccc(Cl)cc3C(=O)N2O1` (stereo not given), the growth is 94.5% (inactive).
For the compound `COC(=O)c1ccc2[nH]c(O)c(C(=Nc3ccc(N(C)C(=O)CN4CCN(C)CC4)cc3)c3ccc(OC)cc3)c2c1`, the growth was 64.5% (inactive).
Take `N#C/C(=C\c1ccc(Br)cc1)n1nnc2cc(F)c(F)cc21`: the growth is -6.6% (active).
Take `C[C@@H]1C[C@H]2C(=O)O[C@@H](C)C(NC(=O)[C@H](Cc3cc(F)cc(F)c3)NC(=O)Nc3ccc(Cl)cc3F)C(=O)N3CCC[C@H]3C(=O)N3CCCC[C@H]3C(=O)N[C@@H](CO)C(=O)N2C1` (stereo not given in full): the growth was -10.4% (active).
Turning to `CN(C)c1ccc(C(=C2C=CC(=[N+](C)C)C=C2)c2ccc(N(C)C)cc2)cc1` (tested in a mixture with another compound), the growth is -95% (active).
Regarding `CNC(=O)NCC1OC(n2cnc3c(NC(=O)Nc4ccccc4)ncnc32)C(O[Si](C)(C)C(C)(C)C)C1O[Si](C)(C)C(C)(C)C` (stereo not given), the growth is 35.8% (inactive).
As for `COc1ccc(/C(C)=C(\c2ccc(Cl)cc2)c2ccc(OCCCN(C)C)cc2)cc1F`, the figure is 75.7% (inactive); as for `COC(=O)CCc1cc(O)c2c(c1)[C@@H](C(=O)OC)[C@H](c1ccc(O)c(O)c1)O2`, 83.4% (inactive); as for `Clc1c(Cl)[n+](Cc2ccc3ccccc3c2)cn1Cc1ccc2ccccc2c1`, -22.6% (active).
As for `CCCc1nn(C)c2c(=O)[nH]c(-c3cc(S(=O)(=O)N4CCN(C)CC4)ccc3OCC)nc12`, the growth was 110% (inactive).
As for `CCCc1cc(=O)oc2c3c(c4c(c12)OC(C)(C)CC4)OC(C)[C@H](C)[C@@H]3O` (stereo not given in full), the figure is 108% (inactive); as for `C=C1CC[C@@H]2[C@](C)(COC(C)=O)[C@H](OC(C)=O)CC[C@@]2(C)[C@@H]1CC(Nc1ccc(S(=O)(=O)NC(C)=O)cc1)C1=CCOC1=O` (stereo not given in full), -53.9% (active); as for `CCOC(=O)C1(CC(C)C)CCOC1=O` (stereo not given), 99.7% (inactive).
With `COC(=O)[C@]12CC[C@@H](C)[C@H](C)[C@@H]1C1=CC[C@@H]3[C@@]4(C)C(C#N)=CC(C)=C4CC[C@@]3(C)[C@]1(C)CC2` the figure was 76.7% (inactive).
With `O=C(Oc1ccccc1)C(Br)C(Br)c1ccccc1` (stereo not given), the growth is 56.7% (inactive).
With `Cc1cc[n+](CCCC[n+]2ccc(C)cc2)cc1`, the growth was 99% (inactive).
With `CN(C)CC1C(=O)O[C@H]2[C@H]1CC/C(COC(=O)c1cc3ccccc3[nH]1)=C\CC[C@@]1(C)O[C@@H]21` (stereo not given in full), the growth is -59.8% (active).
As for `c1cnc2n[nH]c(Nc3ncnc4c3sc3ncccc34)c2c1`, the growth was 96.5% (inactive).
With `CCCCCCCCCCSc1ncnc2nc[nH]c12`, the growth is 8.95% (active).
`O=C1c2cccc3cccc(c23)C(=O)N1C/C=C/c1ccc2c3c(cccc13)C(=O)N(CCO)C2=O`: the growth was 79.8% (inactive).
Take `Cc1ccc2sc3c(c2c1)OC(N)=C(C#N)C3c1ccc(Cl)cc1` (stereo not given): the growth is -18.7% (active).
With `CCCCc1nc(Cl)c(C2CC(c3ccc(S(N)(=O)=O)cc3)=NN2c2ccc(C#N)cc2)[nH]1` (stereo not given) the figure was 64.5% (inactive).
Turning to `CCOc1nc(-c2ccccc2)cc2c(O)c(-c3nnco3)[nH]c(=O)c12`, the growth is 16.6% (inactive).
Regarding `CN(C)c1ccc(/C=C/c2c(F)cccc2F)cc1`, the growth was 81.3% (inactive).
As for `O=S(=O)(OCCO)c1ccccc1`, the growth was 97% (inactive).
